Consider 35 compounds from ChEMBL document CHEMBL3433997, “St. Jude Leishmania screening dataset” (2016).

One may read the inhibition as the relative decrease from the control value, in per cent.

Common to all, as to type: functional
Assay [1] deals with Solute carrier family 2, facilitated glucose transporter member 1 (Homo sapiens) (UniProt P11166). The assay can be described thus: ST_JUDE_LEISH: Cytotoxicity at 2uM final concentration against transgenic Leishmania Mexicana promastigotes LmGLUT1 that are glucose transport deficient and complemented with the human glucose transporter GLUT1. Activity is measured by DNA content using SYBR green in vitro.

Assay [2] deals with Hexose transporter 1 (Plasmodium falciparum) (UniProt O97467). The assay can be described thus: ST_JUDE_LEISH: Cytotoxicity at 2uM final concentration against transgenic Leishmania Mexicana promastigotes LmPfHT that are glucose transport deficient and complemented with the Plasmodium falciparum hexose transporter. Activity is measured by DNA content using SYBR green in vitro.

The target in assay [3] is Glucose transporter (Leishmania mexicana) (UniProt O61059). As to the kind of experiment: ST_JUDE_LEISH: Cytotoxicity at 2uM final concentration against transgenic Leishmania Mexicana promastigotes LmGT2 that are glucose transport deficient and complemented with the L. Mexicana glucose transporter 2. Activity is measured by DNA content using SYBR green in vitro.

Each structure is given as a SMILES string.

Solute carrier family 2, facilitated glucose transporter member 1 (Homo sapiens), sequence (P11166 whole entry): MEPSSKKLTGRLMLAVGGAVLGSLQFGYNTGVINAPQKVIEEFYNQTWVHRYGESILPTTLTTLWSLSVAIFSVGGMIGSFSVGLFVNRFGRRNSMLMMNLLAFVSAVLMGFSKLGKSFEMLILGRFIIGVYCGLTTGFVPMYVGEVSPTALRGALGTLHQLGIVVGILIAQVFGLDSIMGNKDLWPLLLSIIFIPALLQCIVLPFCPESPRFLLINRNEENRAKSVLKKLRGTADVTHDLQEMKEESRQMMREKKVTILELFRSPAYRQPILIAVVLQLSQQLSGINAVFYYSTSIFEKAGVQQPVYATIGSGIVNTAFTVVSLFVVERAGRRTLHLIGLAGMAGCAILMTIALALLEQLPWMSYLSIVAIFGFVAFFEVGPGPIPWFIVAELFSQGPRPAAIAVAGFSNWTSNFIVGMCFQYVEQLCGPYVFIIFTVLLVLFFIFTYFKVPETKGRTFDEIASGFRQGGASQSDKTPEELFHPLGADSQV

For `CN(C)CCNCc1cccc(-c2cccc(-c3nc4ccccc4[nH]3)c2)c1`, the inhibition turned out to be 2.56% in assay [1], 2.66% in assay [2] and 1.85% in assay [3].
In the same order, the values of `CC1CN(S(=O)(=O)c2ccc(NC(=O)c3cc(-c4ccccc4O)n[nH]3)cc2)CC(C)O1` (stereo not given) are 4.88%, 5.64% and 4.67%.
In the same order, the values of `CCc1ccc(NC(=O)N(CCCn2ccnc2)Cc2csc(-c3ccc(CNCc4ccccc4)cc3)n2)cc1` are 2.66%, 2.93% and 2.49%.
For `Cc1cccc(CCCNC(=O)CN(c2cccc(C(F)(F)F)c2)S(=O)(=O)c2ccc(C(F)(F)F)cc2)c1`, in that order: 5.38%, 4.48% and 4.63%.
Turning to `CCN(CC)CCN(Cc1ccc(-c2ccc(C(F)(F)F)cc2)cc1)C(=O)Cn1cc(Cc2cnn(C)c2)c(=O)n2nc(-c3ccccc3)cc12`, the inhibition in assay [1] was found to be 4.45%; in assay [2], 4.37%; in assay [3], 4.16%.
For `CN1CCN(Cc2cccc(-c3cc4nccc(Nc5ccc(Oc6ccccc6)cc5)c4cc3Cl)c2)CC1`, in that order: -1.94%, 0.9% and 1.01%.
Take `O=C(NCC1CC1)C1CCN(C(c2ccccc2)c2cc(F)cc(F)c2)CC1` (stereo not given): the inhibition in assay [1] is 3.61%; in assay [2], 3.92%; in assay [3], -1.03%.
In the same order, the values of `O=C(/C=C/c1ccc(Cl)c(Cl)c1)NCCCCCN1CCC(c2c[nH]c3cc(O)ccc23)CC1` are 9.77%, 8.43% and 7.41%.
For `Cc1cccc2nc(-c3cccc(-c4cccc(NC(=O)Nc5ccc(Cl)c(Cl)c5)c4)c3)[nH]c12`, in that order: -0.37%, -0.17% and -0.99%.
For `COc1cc(Cc2cnc(N)nc2N)cc(OCCCCCC(=O)O)c1OC`, in that order: 6.91%, 5.78% and 5.12%.
On to `COc1ccc(C(=O)C2CC2CN(C)CC(O)c2cc(C)c(OC)cc2C)cc1` (stereo not given), for which the inhibition in assay [1] is 8.26%; in assay [2], 7.67%; in assay [3], 6.57%.
In the same order, the values of `CCN(CC)CC#Cc1ccc2[nH]c(C)c(Cl)c(=O)c2c1` are 3.66%, 3.51% and 4.12%.
For `O=C(Nc1ccc(CCNCCCc2ccccc2)cc1)Nc1ccc(Cl)c(Cl)c1`, in that order: -0.55%, -0.63% and -1.86%.
Consider `Cc1ccc(S(=O)(=O)Nc2ccc(Nc3nccc(Nc4cccc5[nH]ncc45)n3)cc2)cc1`, for which the results for the inhibition in assay [1], in assay [2] and in assay [3] were 1.77%, 2.62% and 0.3%, respectively.
In the same order, the values of `O=C(Nc1ccc(OC2CCN(Cc3ccc(F)cc3)C2)cc1)c1cccs1` (stereo not given) are -3.81%, -1.65% and -0.11%.
In the same order, the values of `Cc1ccc2c(NC(=O)Nc3ccc(N(C)C)cc3)cc(C)nc2c1` are 5.9%, 5.56% and 6.28%.
In the same order, the values of `c1ccc2cc3c(NCCN4CCOCC4)ccnc3cc2c1` are 7.07%, 6.74% and 7.2%.
On to `CC(C)(C)c1ccc(CN2CCC(NC(=O)c3ccc(-c4ccccc4F)s3)CC2)cc1`, for which the inhibition was 0.69% in assay [1], -2.65% in assay [2] and -2.5% in assay [3].
For `Cc1ccnc(NC(=O)c2cc(-c3cccc([N+](=O)[O-])c3)nc3onc(C)c23)c1`, in that order: 6.8%, 7.59% and 4.35%.
For `c1ccc(C(c2ccccc2)N2CCC(NCc3ccc(OCCCN4CCCCC4)cc3)CC2)cc1`, the inhibition in assay [1] was 8.52%; in assay [2], 11.3%; in assay [3], 10.7%.
For `Cn1cc(Br)c(-c2cccc(Nc3ccnc4cc(-c5nccs5)ccc34)c2)n1`, in that order: 3.67%, 2.34% and 4.06%.
For `Nc1cc(-c2ccc(Br)cc2O)nc2ccccc12`, in that order: 1.51%, 0.65% and 2.06%.
In the same order, the values of `Cn1ccc(-c2cccc(Nc3ccnc4cc(-c5nccs5)ccc34)c2)n1` are -0.21%, 0.32% and -0.17%.
`Cc1ccc(Nc2nccc(Nc3ccc4c(c3)nc(Nc3cc(C(C)(C)C)on3)n4C)n2)cc1S(C)(=O)=O`: the inhibition in assay [1] is 3.26%; in assay [2] it was 5.38%; in assay [3], -1.41%.
Take `CCNC[C@@H](O)[C@H](Cc1ccccc1)NC(=O)c1cc2c3c(c1)c(CC)cn3CCS(=O)(=O)N2C`: the inhibition in assay [1] was 0.67%; in assay [2], 0.11%; in assay [3], -0.02%.
As to `CCCNC(=O)c1cncc(-c2ccc(CNCCCc3ccccc3)cc2)c1`, the inhibition in assay [1] turned out to be 1.92%; in assay [2], 1.6%; in assay [3], 0.59%.
For `COc1ccc(N2CCN(CCCCNC(=O)c3ccc(NC(=O)c4cccc(Cl)c4)cc3)CC2)c(OC)c1`, in that order: 3.81%, 0.48% and 4.97%.
In the same order, the values of `Cn1cncc1C(=O)Nc1ccc(-c2cccc(-c3nc4cc(F)ccc4[nH]3)c2)cc1` are 3.54%, 3.21% and 4.7%.
As to `Nc1nc(Nc2cccc(Cl)c2)ncc1C(=O)NCc1ccncc1`, the inhibition was 9.01% in assay [1], 7.86% in assay [2] and 8.62% in assay [3].
For `O=C(CSc1nnc(-c2ccccc2Br)[nH]1)c1c[nH]c2ccccc12`, in that order: -0.5%, -0.7% and 1.98%.
For `CC(=O)N1N=C(c2ccc(Cl)cc2)Sc2c1nc(C1CCCCC1)n2C(C)=O`, in that order: -0.67%, 0.1% and -0.39%.
In the same order, the values of `COc1ccccc1/C=C/C(=O)N(C)C1CCN(CCCCCNC(=O)/C=C/c2ccc(Cl)c(Cl)c2)CC1` are 4.19%, 2.77% and 5.48%.
In the case of `CC[C@H](C)CNC(=O)c1cncc(-c2ccc(CNCCOc3ccccc3)cc2)c1`, the values for the inhibition in assay [1], in assay [2] and in assay [3] were 1.83%, 2.11% and 1.09%, respectively.
Regarding `C=Cc1cc(NC(=O)N2CCc3cc(OC)c(C(F)(F)F)cc32)cc(-c2cccnc2)c1`, the inhibition in assay [1] is 4.52%; in assay [2] it was -1.84%; in assay [3] it was -1.09%.
For `c1ccc(-c2cc(NCc3cccc4ccccc34)c3[nH]ncc3n2)cc1`, in that order: 5.11%, 5.96% and 6.54%.
